Inconclusive results are not listed. Active and inactive are the calls of the source. The call rests on the fitted dose curve; in most records, active means well fitted curve in the direction sought with a large enough effect; inconclusive means small, poorly fitted or top-dose-only effect, or another doubt; inactive means no such curve, though single readings can be large; an effect the other way counts as inactive or inconclusive.
Columns and labels:
[1] = test system: Es-2; assay: Primary qHTS to identify gynecologic anti-cancer compounds using libraries of approved drugs and bioactive compounds (AID 1345084); settings: Gynecologic cancer cell panel viability, ATPlite luminescence, 48 h; series mostly up to 57.5 µM; further: nearly all actives have a fitted effect of over 55% in size
In short: (§1)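 Measured: luminescence after ATPlite addition (15 min, RT). Exposure: 48 h, 37 C, 5% CO2.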

[2] = test system: HeLa; assay: as above; settings: Gynecologic cancer cell panel viability, ATPlite luminescence, 48 h; series mostly up to 57.5 µM
In short: as §1

[3] = test system: Hek293T; assay: as above; settings: Gynecologic cancer cell panel viability, ATPlite luminescence, 48 h, control line for the selectivity index; series mostly up to 57.5 µM
In short: as §1

[4] = test system: JEG-3; assay: as above; settings: Gynecologic cancer cell panel viability, ATPlite luminescence, 48 h; series mostly up to 57.5 µM
In short: as §1

[5] = test system: OV90; assay: as above; settings: Gynecologic cancer cell panel viability, ATPlite luminescence, 48 h; series mostly up to 57.5 µM
In short: as §1

[6] = test system: PA-1; assay: as above; settings: Gynecologic cancer cell panel viability, ATPlite luminescence, 48 h; series mostly up to 57.5 µM
In short: as §1

[7] = test system: SKOV3; assay: as above; settings: Gynecologic cancer cell panel viability, ATPlite luminescence, 48 h; series mostly up to 57.5 µM
In short: as §1

[8] = test system: Tov-21-G; assay: as above; settings: Gynecologic cancer cell panel viability, ATPlite luminescence, 48 h; series mostly up to 57.5 µM
In short: as §1

[9] = test system: Tov112D; assay: as above; settings: Gynecologic cancer cell panel viability, ATPlite luminescence, 48 h; series mostly up to 57.5 µM
In short: as §1

[10] = Drug repurposing screens with cells derived from glioblastoma tumor samples (AID 1345199); settings: GBM patient neurospheres viability, ATP luminescence, 48 h; further: nearly all actives have a fitted effect of over 40% in size
In short: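 Four patient lines of CD133+ GBM neurospheres were screened at several concentrations; hits were retested in those lines plus three slower-growing GBM lines, using 48-hour treatment and ATP-based viability.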

[11] = at 45.9 µM (top of the series), tumour line B
[12] = at 45.9 µM (top of the series), tumour line D
[13] = at 46 µM (top of the series), tumour line A
[14] = at 46.1 µM (top of the series), tumour line C
[15] = at 20 µM (top of the series), tumour line C
[16] = at 21.2 µM (top of the series), tumour line B
[17] = at 21.2 µM (top of the series), tumour line D
[18] = at 21.3 µM (top of the series), tumour line A
On the % scale 0 is the no-effect control and ±100 the full control effect.

CCOc1ccccc1C(N)=O
inactive: Potency [1] | Potency [2] | Potency [3] | Potency [4] | Potency [5] | Potency [6] | Potency [7] | Potency [8] | Potency [9] | activity, negative = cell killing [10, 11] -5.35% | activity, negative = cell killing [10, 12] -0.0314% | activity, negative = cell killing [10, 13] -26.8% | activity, negative = cell killing [10, 14] -1.96%

CCC1NC(=O)c2cc(S(N)(=O)=O)c(Cl)cc2N1 (stereo not given)
inactive: Potency [1] | Potency [2] | Potency [3] | Potency [4] | Potency [5] | Potency [6] | Potency [7] | Potency [8] | Potency [9] | activity, negative = cell killing [10, 15] -6.38% | activity, negative = cell killing [10, 16] -2.62% | activity, negative = cell killing [10, 17] -14.7% | activity, negative = cell killing [10, 18] -12.3%

CCNC(=O)NCc1cccc(Cl)c1
inactive: Potency [1] | Potency [2] | Potency [3] | Potency [4] | Potency [5] | Potency [6] | Potency [7] | Potency [8] | Potency [9] | activity, negative = cell killing [10, 11] -11.2% | activity, negative = cell killing [10, 12] -6.28% | activity, negative = cell killing [10, 13] -30% | activity, negative = cell killing [10, 14] -10.1%

CCCCCCCCCCCCCCCC(=O)O
inactive: Potency [1] | Potency [2] | Potency [3] | Potency [4] | Potency [5] | Potency [6] | Potency [7] | Potency [8] | Potency [9] | activity, negative = cell killing [10, 11] -2.37% | activity, negative = cell killing [10, 12] 1.78% | activity, negative = cell killing [10, 13] -27.9% | activity, negative = cell killing [10, 14] 2.94%

Cc1ccccc1OCC(O)CO (stereo not given)
inactive: Potency [1] | Potency [2] | Potency [3] | Potency [4] | Potency [5] | Potency [6] | Potency [7] | Potency [8] | Potency [9] | activity, negative = cell killing [10, 11] -8.02% | activity, negative = cell killing [10, 12] -9.22% | activity, negative = cell killing [10, 14] -19.6%

O=C(O)CCC(=O)Nc1ccc(S(=O)(=O)Nc2nccs2)cc1
inactive: Potency [1] | Potency [2] | Potency [3] | Potency [4] | Potency [5] | Potency [6] | Potency [7] | Potency [8] | Potency [9] | activity, negative = cell killing [10, 15] -5.75% | activity, negative = cell killing [10, 16] 2.8% | activity, negative = cell killing [10, 17] -10.2% | activity, negative = cell killing [10, 18] -13.6%

COc1cc(C(=O)NCc2ccc(OCCN(C)C)cc2)cc(OC)c1OC
inactive: Potency [1] | Potency [2] | Potency [3] | Potency [4] | Potency [5] | Potency [6] | Potency [7] | Potency [8] | Potency [9] | activity, negative = cell killing [10, 15] -15.6% | activity, negative = cell killing [10, 16] -6.09% | activity, negative = cell killing [10, 17] -9.89% | activity, negative = cell killing [10, 18] -23.1%

COc1cc(O)c(C(=O)c2ccccc2)cc1S(=O)(=O)O
inactive: Potency [1] | Potency [2] | Potency [3] | Potency [4] | Potency [5] | Potency [6] | Potency [7] | Potency [8] | Potency [9] | activity, negative = cell killing [10, 11] -4.01% | activity, negative = cell killing [10, 12] -5.06% | activity, negative = cell killing [10, 13] -20.9% | activity, negative = cell killing [10, 14] 6.07%

CCCc1ncc(C[n+]2ccccc2C)c(N)n1
inactive: Potency [1] | Potency [2] | Potency [3] | Potency [4] | Potency [5] | Potency [6] | Potency [7] | Potency [8] | Potency [9] | activity, negative = cell killing [10, 15] 11.7% | activity, negative = cell killing [10, 16] -1.46% | activity, negative = cell killing [10, 17] -1.64% | activity, negative = cell killing [10, 18] -22.4%

CC(=O)OCC1=C(C(=O)O)N2C(=O)[C@@H](NC(=O)CSc3ccncc3)[C@H]2SC1
inactive: Potency [1] | Potency [2] | Potency [3] | Potency [4] | Potency [5] | Potency [6] | Potency [7] | Potency [8] | Potency [9] | activity, negative = cell killing [10, 11] -6.44% | activity, negative = cell killing [10, 12] -23.6% | activity, negative = cell killing [10, 13] -34.9% | activity, negative = cell killing [10, 14] -18.9%

COc1ccc(-c2cc(C(F)F)nn2-c2ccc(S(N)(=O)=O)cc2)cc1F
inactive: Potency [1] | Potency [2] | Potency [3] | Potency [4] | Potency [5] | Potency [6] | Potency [7] | Potency [8] | Potency [9] | activity, negative = cell killing [10, 11] -10.4% | activity, negative = cell killing [10, 12] -9.89% | activity, negative = cell killing [10, 13] -29.7% | activity, negative = cell killing [10, 14] 2.98%

FC(F)(F)C(F)(F)C(F)(F)C(F)(F)C(F)(F)C(F)(F)C(F)(F)C(F)(F)Br
inactive: Potency [1] | Potency [2] | Potency [3] | Potency [4] | Potency [5] | Potency [6] | Potency [7] | Potency [8] | Potency [9] | activity, negative = cell killing [10, 11] -8.68% | activity, negative = cell killing [10, 12] -7.68% | activity, negative = cell killing [10, 13] -17.2% | activity, negative = cell killing [10, 14] 5.77%

Source: PubChem BioAssay (NCATS)
